Compounds with a hit are over-represented: about 6.8% of the library has one in this group of screens.
Pf Dd2 inh: P. falciparum Dd2 growth inhibitors, primary screen, SYBR Green fluorescence, single dose replicates | 72 h; active compounds read low | activity change, % at 10 µM | actives 2.3% (n = 94,000); in the data active = activity change below about -80%
T cruzi growth: T. cruzi intracellular proliferation inhibitors, primary screen, cell-based, beta-gal Tulahuen parasites, NIH3T3 host, luminescence | actives 5.9% (n = 77,000) | inhibition, % at 8.34 µM | T. cruzi beta-gal in NIH3T3, GalScreen luminescence, 90 h;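 active = mean inhibition above about 93%, with at least 55% of replicates each passing it, limit read from the data, passing the limit was not always enough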
C diff HTS: C. difficile growth inhibitors, primary screen, HTS. Clostridium difficile clinical isolate growth, OD600, 24 h; active compounds read low. growth activity, negative = inhibition, % at 16 µg/mL (by protocol). actives 0.25% (n = 86,000);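 active = mean growth activity at or below -80% and every replicate also at or below -80%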;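 also: 0% = DMSO wells and -100% = levofloxacin 16 µg/mL wells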
* hit, by the source's call; ! = not confirmed by another sample.

How did C[C@H](CO)N1C[C@H](C)[C@H](CN(C)C(=O)Nc2cccc3ccccc23)Oc2ccc(NC(=O)Cc3cn(C)c4ccccc34)cc2CC1=O do in these assays?
Pf Dd2 inh: -84.9*; T cruzi growth: 43.4; C diff HTS: -4.4

How did C[C@@H]1CN([C@H](C)CO)C(=O)c2c(c3ccccc3n2C)-c2ccccc2CO[C@@H]1CN(C)Cc1cccc(C(F)(F)F)c1 do in these assays?
Pf Dd2 inh: -87.0*; C diff HTS: 22.6

What do the screens show for `C[C@@H]1CN([C@H](C)CO)C(=O)Cc2cc(NC(=O)Cc3cn(C)c4ccccc34)ccc2O[C@H]1CN(C)Cc1ccccc1`?
Pf Dd2 inh: -11.2; T cruzi growth: 66.0; C diff HTS: -16.3

Results for Cn1cnc(S(=O)(=O)N2[C@@H]3CNC[C@H]2C3c2ccc(-c3ccncc3)cc2)c1 (stereo partly specified) ?
Pf Dd2 inh: 25.9; C diff HTS: -7.5

How did O=C(c1cccc(F)c1)N1CCCCN2[C@H](C1)[C@@H](c1ccc(-c3ccncc3)cc1)[C@@H]2CO do in these assays?
Pf Dd2 inh: -6.7; T cruzi growth: 85.5; C diff HTS: -3.0

What do the screens show for `C[C@H](CO)N1C[C@H](C)[C@H](CN(C)C(=O)c2cccc(F)c2)Oc2cc(C#CC3CC3)ccc2S1(=O)=O`?
Pf Dd2 inh: 34.9; C diff HTS: 6.0

What do the screens show for `O=C(C1CC1)N1CCCCN2[C@H](CO)[C@@H](c3ccc(C#CC4(O)CCCC4)cc3)[C@@H]2C1`?
Pf Dd2 inh: -22.5; T cruzi growth: 32.8; C diff HTS: 1.8

How did O=C(Nc1cc(F)ccc1F)N1CCCCN2[C@H](CO)[C@H](c3ccc(-c4cccnc4)cc3)[C@@H]2C1 do in these assays?
Pf Dd2 inh: 8.3; T cruzi growth: 61.8; C diff HTS: 1.7

What do the screens show for `C[C@@H]1CN([C@@H](C)CO)C(=O)Cc2cc(NC(=O)Cc3cn(C)c4ccccc34)ccc2O[C@H]1CN(C)Cc1ccc(Oc2ccccc2)cc1`?
Pf Dd2 inh: -90.4*; T cruzi growth: 8.6; C diff HTS: 40.6

How did C[C@@H]1CN([C@@H](C)CO)C(=O)c2cccc(NS(=O)(=O)c3cccs3)c2O[C@@H]1CN(C)S(=O)(=O)c1ccccc1 do in these assays?
Pf Dd2 inh: -11.2; T cruzi growth: -8.1

How did COc1ccc(NC(=O)Nc2cccc3c2O[C@H](CN(C)Cc2ccc(C(=O)Nc4ccccc4N)cc2)[C@@H](C)CN([C@@H](C)CO)C3=O)cc1 do in these assays?
Pf Dd2 inh: -88.2*; T cruzi growth: 105.1; C diff HTS: -1.1

Results for CNC[C@@H]1Oc2ccc(NC(=O)Nc3ccccc3)cc2C(=O)N([C@H](C)CO)C[C@H]1C ?
Pf Dd2 inh: 15.0; T cruzi growth: -0.2; C diff HTS: 1.2

How did C[C@H]1CN([C@@H](C)CO)C(=O)c2cccc(NC(=O)NC3CCCCC3)c2O[C@H]1CN(C)C(=O)Nc1cccc2ccccc12 do in these assays?
Pf Dd2 inh: -3.9; T cruzi growth: 63.8; C diff HTS: -5.1

What do the screens show for `O=C1CN(S(=O)(=O)c2ccccc2)C[C@@H]2[C@H](c3ccc(C#CCc4ccccc4)cc3)[C@@H](CO)N12`?
Pf Dd2 inh: -84.2*; C diff HTS: 10.7

How did C[C@@H]1CN([C@H](C)CO)C(=O)c2cc(NC(=O)C3CCCCC3)ccc2O[C@@H](C)CCCCO[C@H]1CN(C)Cc1ccc(Cl)c(Cl)c1 do in these assays?
Pf Dd2 inh: -90.3*; T cruzi growth: 88.6; C diff HTS: 12.0

How did C[C@H](CO)N1C[C@H](C)[C@@H](CN(C)C(=O)c2ccncc2)OCCCC[C@H](C)Oc2ccc(N(C)C)cc2C1=O do in these assays?
Pf Dd2 inh: 0.6; T cruzi growth: 32.2; C diff HTS: -3.7

How did COc1ccc(NC(=O)Nc2ccc3c(c2)C(=O)N([C@H](C)CO)C[C@@H](C)[C@H](CN(C)Cc2ccc4c(c2)OCO4)OCCCC[C@H](C)O3)cc1 do in these assays?
Pf Dd2 inh: -71.2; T cruzi growth: 41.7; C diff HTS: -2.9

Results for CCCNC(=O)N1C[C@H](C)[C@H](OC)CN(C)C(=O)c2ccc(NC(C)=O)cc2OC[C@@H]1C ?
Pf Dd2 inh: -9.8; T cruzi growth: -18.7

What do the screens show for `CO[C@@H]1CN(C)C(=O)c2ccc(NC(=O)C3CC3)cc2OC[C@@H](C)N(CC2CCCC2)C[C@H]1C`?
Pf Dd2 inh: -20.8; C diff HTS: -1.4

What do the screens show for `Cc1noc(C)c1NC(=O)Nc1ccc2c(c1)C(=O)N([C@H](C)CO)C[C@@H](C)[C@@H](CN(C)C(=O)Nc1ccc(C(F)(F)F)cc1)O2`?
Pf Dd2 inh: 26.2; T cruzi growth: 81.7; C diff HTS: -9.6

What do the screens show for `Cc1ccccc1S(=O)(=O)N1CC(=O)N2[C@H](C1)[C@@H](c1ccc(C#Cc3ccccc3)cc1)[C@@H]2CO`?
Pf Dd2 inh: -82.0*; C diff HTS: -1.0

Results for Cc1ccc(S(=O)(=O)N(C)C[C@H]2Oc3c(NC(=O)CCCCCC(=O)Nc4ccccc4N)cccc3C(=O)N([C@H](C)CO)C[C@H]2C)cc1 ?
Pf Dd2 inh: -89.8*; C diff HTS: -12.8

What do the screens show for `C[C@H]1CN([C@@H](C)CO)S(=O)(=O)c2ccc(C#CCC3CCCC3)cc2O[C@@H]1CN(C)C`?
Pf Dd2 inh: -54.7; T cruzi growth: 73.1; C diff HTS: 30.7

Results for O=C(C[C@@H]1CC[C@@H](NC(=O)Nc2ccc(C(F)(F)F)cc2)[C@@H](CO)O1)NCc1cc(F)cc(F)c1 ?
Pf Dd2 inh: -4.0; T cruzi growth: -0.6

Results for COc1ccc(NC(=O)Nc2ccc3c(c2)C(=O)N([C@H](C)CO)C[C@H](C)[C@H](CN(C)S(=O)(=O)c2ccc(OC)cc2)OCCCC[C@@H](C)O3)cc1 ?
Pf Dd2 inh: -71.1; T cruzi growth: 10.4; C diff HTS: 4.7

How did COc1ccc(NC(=O)Nc2cccc3c2O[C@H](CN(C)Cc2ccc(C(=O)Nc4ccccc4N)cc2)[C@H](C)CN([C@@H](C)CO)C3=O)cc1 do in these assays?
Pf Dd2 inh: -93.5*; C diff HTS: 22.5

Results for CC(C)NC(=O)Nc1ccc2c(c1)C(=O)N([C@H](C)CO)C[C@@H](C)[C@H](CN(C)Cc1ccc3c(c1)OCO3)OCCCC[C@@H](C)O2 ?
Pf Dd2 inh: -26.8; T cruzi growth: 11.9; C diff HTS: 5.0

Results for C[C@H](CO)N1C[C@H](C)[C@H](CN(C)C)Oc2cc(/C=C/c3ccccc3)ccc2S1(=O)=O ?
Pf Dd2 inh: -24.1; T cruzi growth: 8.8; C diff HTS: 2.6

What do the screens show for `C[C@@H]1CN([C@H](C)CO)C(=O)c2cc(NC(=O)c3ccccc3)ccc2O[C@@H](C)CCCCO[C@@H]1CN(C)S(=O)(=O)c1ccc(Cl)cc1`?
Pf Dd2 inh: -82.4*; T cruzi growth: 94.5; C diff HTS: 11.4

What do the screens show for `C[C@@H]1CN([C@H](C)CO)C(=O)c2cc(NS(=O)(=O)c3cccs3)ccc2O[C@@H]1CN(C)Cc1ccc(C(=O)Nc2ccccc2N)cc1`?
Pf Dd2 inh: -87.1*; C diff HTS: 1.5
